Source: PubChem BioAssay (NCATS)
“And” between values parts separate entries of the source, which are not always exact repeats. Equal entries are not always repeated. Results filed as inconclusive are left out. The source made the active and inactive calls. The call rests on the fitted dose curve; in most records, active means well fitted cell-killing curve with a large enough effect in the repeat runs; inconclusive means weak or mixed curves; inactive means flat fitted curve, though single readings scatter.

assay: qHTS assay for small molecule agonists of the antioxidant response element (ARE) signaling pathway measured by Nrf2-dependant transcriptional activity - cell viability counter screen (AID 720653); details: ARE-bla HepG2 viability, CellTiter-Glo ATP luminescence, 16 h; hits give low values
From the text: National Center for Advancing Translational Sciences [NCATS] NIH Chemical Genomics Center [NCGC] U.S. Environmental Protection Agency [EPA] National Institutes of Environmental Health Sciences [NIEHS] National Toxicology Program [NTP] Assay Overview: Oxidative stress has been implicated in the pathogenesis of a variety of diseases ranging from cancer to neurodegeneration. The antioxidant response element (ARE) signaling pathway plays an important role in the amelioration of oxidative stress. The CellSensor ARE-bla HepG2 cell line (Invitrogen) can be used for analyzing the Nrf2/antioxidant response signaling pathway. Nrf2 (NF-E2-related factor 2) and Nrf1 are transcription factors that bind to AREs and activate these genes. The CellSensor ARE-bla HepG2 cell line contains a beta-lactamase reporter gene under control of the Antioxidant Response Element (ARE) stably integrated into HepG2 cells. The activation of the report gene under culture conditions can be detected by fluorescence intensity. The cytotoxicity of the compounds against the ARE-bla HepG2 cell line was quantified by measuring the intracellular ATP content.
Assay Protocol Summary: ARE-bla HepG2 cells were dispensed at 2,000 cells/5 ul/well in 1536-well black wall/clear bottom plates using a Multidrop Combi (ThermoFisher Scientific, Waltham, MA) dispenser. After the assay plates were incubated at 37C/5% CO2 for 5 hrs, 23 nL of compounds dissolved in DMSO, positive controls or DMSO only was transferred to the assay plate by a pintool work station (Kalypsys, San Diego, CA). The plates were incubated at 37C/5% CO2 for 16 hrs. After 1 uL of LiveBLAzer B/G FRET substrate was added using a Flying Reagent Dispenser (FRD) (Aurora Discovery, San Diego, CA), the assay plates were incubated at room temperature for 2 hrs. The fluorescence intensity was measured by an Envision (PerkinElmer, Shelton, CT) plate reader. Cell viability using CellTiter Glo viability assay (Promega, Madison, WI) was also measured by adding 4 ul/well of CellTiter-Glo reagent into the same assay plate using a FRD. After 30 min incubation at room temperature, the luminescence intensity in the plates was measured using a ViewLux (PerkinElmer) plate reader.
On the % scale 0 is the no-effect control and ±100 the full control effect.

Compound | max response
NCCc1ccc(O)cc1 | 13.6% (inactive)
COc1cc(OC)c(OC)cc1C=O | 3.08% (inactive)
O=C1c2ccccc2C(=O)C1C(=O)C(c1ccccc1)c1ccccc1 | -16.2% (inactive)
O=C(O)CCCc1ccc(N(CCCl)CCCl)cc1 | -0.747% (inactive) and 2.01% (inactive)
COP(=S)(OC)Oc1cc(Cl)c(Cl)cc1Cl | -0.922% (inactive)
Oc1ccc(Cl)cc1 | -5.13% (inactive)
O=P1(N(CCCl)CCCl)NCCCO1 (stereo not drawn) | 1.71% (inactive) and -4.84% (inactive)
O=C1c2ccccc2C(=O)c2ccccc21 | -5.47% (inactive)
CC(C)(C)c1ccc(O)cc1 | -7.43% (inactive)
COP(=S)(OC)Oc1ccc(SC)c(C)c1 | -8.21% (inactive) and -17% (inactive)
CCC(C)(C)c1ccc(O)cc1 | -17% (inactive) and -1.76% (inactive)
Nc1ccc([As](=O)(O)O)cc1 | -9.13% (inactive)
CC(C)NC(C)C | -19.4% (inactive)
C[C@]1(O)CC[C@H]2[C@@H]3CCC4=CC(=O)CC[C@]4(C)[C@@]3(F)[C@@H](O)C[C@@]21C | -5.41% (inactive)
CN1C[C@H](C(=O)N[C@]2(C)O[C@@]3(O)[C@@H]4CCCN4C(=O)[C@H](Cc4ccccc4)N3C2=O)C=C2c3cccc4[nH]cc(c34)C[C@H]21 | -19% (inactive) and -17.1% (inactive)
Nc1nc(N)nc(NC2CC2)n1 | 14.5% (inactive)
CC1(C)C(C=C(Cl)Cl)C1C(=O)OC(C#N)c1cccc(Oc2ccccc2)c1 (stereo not drawn) | -2.42% (inactive)
C[C@]12CCC(=O)C=C1CC[C@@H]1[C@@H]2CC[C@@]2(C)[C@H]1CC[C@]2(C)O | 11% (inactive)
Nc1ccccc1 | -9.58% (inactive)
CCCC(C)(COC(N)=O)COC(N)=O | 2.78% (inactive) and -4.68% (inactive)
COC(=O)C(c1ccccc1)C1CCCCN1 (stereo not drawn) | 3.62% (inactive) and -0.896% (inactive)
[N-]=[N+]=CC(=O)OC[C@H](N)C(=O)O | -15% (inactive)
C[C@]12CCC(=O)C=C1CC[C@@H]1[C@@H]2CC[C@]2(C)C(=O)CC[C@@H]12 | 3.62% (inactive) and -13.2% (inactive)
Nc1ccccc1C(=O)O | 1.19% (inactive)
CCOC(=O)CC(SP(=S)(OC)OC)C(=O)OCC (stereo not drawn) | 25% (inactive) and -5.73% (inactive) and -3.35% (inactive)
Clc1ccc(C(c2ccc(Cl)cc2)C(Cl)(Cl)Cl)cc1 | -18.5% (inactive) and -23.5% (inactive)
COP(=S)(OC)SCN1C(=O)c2ccccc2C1=O | 3.01% (inactive)
CC(C)c1cccc(C(C)C)c1O | -3.43% (inactive)
